# Source: PubChem BioAssay (EPA / NIEHS)
# Results filed as inconclusive are left out. Some compounds were tested as several samples or in several runs, with calls that do not always agree. The source made the active and inactive calls. The calls were made as follows, unless noted: active = hit-call score of the fitted dose curve at least 0.9, where 1 is the maximum; inconclusive = response in the unintended direction; inactive = score below 0.9.
# Experiments:
# [1] = system: DIO1 (gene 1733); assay: CCTE_GLTED_hDIO1: CCTE's human Deiodinase 1 (DIO1) Inhibition Assay, Great Lakes Toxicology and Ecology Division (GLTED) Lab (AID 2283987);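 also: isolated human DIO1 enzyme in a cell-free setup rather than cells; enzyme activity read as free iodide liberated from substrate via Sandell-Kolthoff colorimetry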
# How it was run: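 Chemicals are tested on human DIO1 without cells for 3 h. Uninhibited enzyme frees iodide, which speeds cerium(IV) reduction by arsenic and is read by spectrophotometry.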
# [2] = TOX21_TR_RXR_BLA_Antagonist_Followup_viability: Viability Assessment in the Tox21 Thyroid Hormone Receptor beta Retinoid X Receptor alpha (RXRa) Antagonism Beta-lactamase (BLA) Follow-Up Assay (AID 2283979)
# How it was run: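 Follow-up compounds (11 concentrations, triplicate) were incubated 16 h at 37C/5% CO2 with HEK293T RXRa-bla cells seeded at 2,500/well in charcoal-stripped-serum medium. ATP content by CellTiter-Glo luminescence gave viability; curves fitted in both directions against DMSO.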
# [3] = target: Retinoic acid receptor RXR-alpha (Homo sapiens) (UniProt P19793); assay: TOX21_TR_RXR_BLA_Agonist_Followup_ratio: Tox21 Thyroid Hormone Receptor beta Retinoid X Receptor alpha (RXRa) Agonism Beta-lactamase (BLA) Follow-Up Assay, Ratio (AID 2283968)
# How it was run: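 Agonism is scored as an increase in the 460:530 nm beta-lactamase substrate ratio over DMSO in RXRa-UAS-bla HEK293T cells exposed for 16 h to 11 compound concentrations.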
# [4] = TOX21_TR_RXR_BLA_Agonist_Followup_viability: Viability Assessment in the Tox21 Thyroid Hormone Receptor beta Retinoid X Receptor alpha (RXRa) Agonism Beta-lactamase (BLA) Follow-Up Assay (AID 2283970)
# How it was run: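 Luminescent ATP read (CellTiter-Glo) after 16h exposure of RXRa-UAS-bla HEK293T cells at 37C/5% CO2. Activity normalized to DMSO; signal loss scored as reduced viability.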
# [5] = target: Retinoic acid receptor RXR-alpha (Homo sapiens) (UniProt P19793); assay: TOX21_TR_RXR_BLA_Antagonist_Followup_ratio: Tox21 Thyroid Hormone Receptor beta Retinoid X Receptor alpha (RXRa) Antagonism Beta-lactamase (BLA) Follow-Up Assay, Ratio (AID 2283972)
# How it was run: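 Compounds were tested in triplicate at 11 concentrations on RXRa-bla HEK293T cells for 16 h. Substrate cleavage ratio, normalized to DMSO, gave the endpoint.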
# [6] = target: Nucleoli Translocation, AR (gene 367) (UniProt P10275); assay: UPITT_HCI_U2OS_AR_TIF2_Nucleoli_Antagonist: University of Pittsburgh U2OS Androgen Receptor-Transcriptional Intermediary Factor 2 (AR-TIF2) Antagonism High Content Imaging Assay for Nucleoli Translocation (AID 2283997)
# How it was run: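 Antagonism is read as loss of nucleolar AR-RFP signal relative to DHT, imaged in U2OS cells also carrying GFP-TIF2. Compounds screened at 20 uM final, 0.2% DMSO; primary actives retested in triplicate.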
# [7] = target: Nucleoli Translocation, AR (gene 367) (UniProt P10275); assay: UPITT_HCI_U2OS_AR_TIF2_Nucleoli_Agonist: University of Pittsburgh U2OS Androgen Receptor-Transcriptional Intermediary Factor 2 (AR-TIF2) Agonism High Content Imaging Assay for Nucleoli Translocation (AID 2283998)
# How it was run: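 High-content images quantify nucleolar accumulation of RFP-fused AR in cells also expressing GFP-TIF2; the endpoint is fitted as signal gain versus DMSO controls across final concentrations of 0.195 to 50 uM.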
# [8] = target: Ratio of Nucleoli Translocation and Cytoplasm, AR (gene 367) (UniProt P10275); assay: UPITT_HCI_U2OS_AR_TIF2_Nucleoli_Cytoplasm_Ratio_Antagonist: University of Pittsburgh U2OS Androgen Receptor-Transcriptional Intermediary Factor 2 (AR-TIF2) Antagonism High Content Imaging Assay for Ratio of Nucleoli Translocation and Cytoplasm (AID 2283999);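 also: antagonists lower the DHT-driven ratio of nucleolar to cytoplasmic red signal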
# How it was run: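 This antagonist-mode endpoint tracks AR-RFP localisation, the nucleolus-to-cytoplasm intensity ratio, in TIF2-GFP-coexpressing U2OS cells. DMSO stays at or below 0.5%; testing spans 20 uM single-dose and 0.195–50 uM series, with DHT setting the activity baseline.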
# [9] = target: Ratio of Nucleoli Translocation and Cytoplasm, AR (gene 367) (UniProt P10275); assay: UPITT_HCI_U2OS_AR_TIF2_Nucleoli_Cytoplasm_Ratio_Agonist: University of Pittsburgh U2OS Androgen Receptor-Transcriptional Intermediary Factor 2 (AR-TIF2) Agonism High Content Imaging Assay for Ratio of Nucleoli Translocation and Cytoplasm (AID 2284000);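 also: hits raise the red nucleolar to cytoplasm ratio above vehicle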
# How it was run: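 Compounds tested at 20 uM final in primary screen (0.2% DMSO) and 0.195-50 uM final in dose-response (0.5% DMSO). Imaging of human U2OS cells bearing RFP-AR and GFP-TIF2; endpoint is nucleoli/cytoplasm red signal ratio, positive direction relative to DMSO.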
# [10] = CCTE_Harrill_HTTr_Viability_MCF7: CCTE's 6-hour Cell Viability Assessment for the High-Throughput Transcriptomics (HTTr) Platform, in MCF-7 cells cultured in DMEM + 10% fetal bovine serum, Harrill Lab (AID 2284010; active = hit-call score of the fitted dose curve at least 0.9, where 1 is the maximum; inactive = score below 0.9)
# How it was run: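 Eight-point concentration series, six-hour exposure. Propidium iodide exclusion imaged to assess membrane integrity as a cytotoxicity readout; bidirectional fitting was done with DMSO as negative control and activity baseline.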
# [11] = CCTE_Harrill_HTTr_Apoptosis_MCF7: CCTE's 6-hour Apoptosis Assessment for the High-Throughput Transcriptomics (HTTr) Platform, in MCF-7 cells cultured in DMEM + 10% fetal bovine serum, Harrill Lab (AID 2284011; active = hit-call score of the fitted dose curve at least 0.9, where 1 is the maximum; inactive = score below 0.9)
# How it was run: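 Apoptosis in MCF-7 cells grown in DMEM with 10% fetal bovine serum was scored after a six hour exposure by high content imaging of caspase-3/7 activation (CellEvent Caspase 3/7 Green), with DMSO serving as negative control and baseline.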
# [12] = CCTE_Shafer_MEA_acute_spike_number: CCTE's Neural Acute Assay for Total Number of Spikes, Shafer Lab (AID 2284008; active = hit-call score of the fitted dose curve at least 0.9, where 1 is the maximum; inactive = score below 0.9;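 as to AC50: curve fitted for decrease in spike count so AC50 reflects inhibitors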)
# How it was run: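 Using an adaptive detector set to 8x rms noise, spikes were counted in 40-min windows before and after compound addition (0.03-40 uM) to rat cortical networks at 37 C; the well-level change from baseline was analysed relative to DMSO.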
# [13] = CCTE_Shafer_MEA_acute_firing_rate_mean: CCTE's Neural Acute Assay for Mean Firing Rate, Shafer Lab (AID 2284009; active = hit-call score of the fitted dose curve at least 0.9, where 1 is the maximum; inactive = score below 0.9;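 also: analyzed for loss of signal so actives lower firing rate relative to DMSO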)
# How it was run: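 Primary rat cortical neurons on 16-electrode MEA wells were exposed on DIV 13 or 15 to compound (0.03-40 uM). Spike counts per recording time, averaged over electrodes, were compared between 40-min baseline and 40-min post-exposure recordings as percent change.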
# [14] = CCTE_Harrill_HTTr_CellCount_MCF7: CCTE's Cell Proliferation Assessment for the High-Throughput Transcriptomics (HTTr) Platform, Harrill Lab (AID 2284012);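 also: count of Hoechst-stained nuclei per well by high-content imaging in MCF-7 cells; cells exposed to compound for six hours; intended direction is loss of nuclei count meaning fewer cells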
# How it was run: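 For this full-screen endpoint, MCF-7 cultures received eight compound dilutions for six hours. Well nuclei counts from Hoechst imaging were analyzed relative to DMSO.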
# [15] = CCTE_Shafer_MEA_acute_burst_number: CCTE's Neural Acute Assay for Single-Electrode Bursts, Shafer Lab (AID 2284013; active = hit-call score of the fitted dose curve at least 0.9, where 1 is the maximum; inactive = score below 0.9)
# How it was run: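 Primary rat cortical neurons on 16-electrode MEA wells, DIV 13 or 15, exposed to compound (0.03-40 uM; ≥3 wells); 40-min recordings at 37 C before and after treatment. Burst count expressed as percent change from baseline, DMSO as negative control.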
# [16] = CCTE_Shafer_MEA_acute_burst_duration_mean: CCTE's Neural Acute Assay for Mean Burst Duration, Shafer Lab (AID 2284014; active = hit-call score of the fitted dose curve at least 0.9, where 1 is the maximum; inactive = score below 0.9;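 also: hits are decreases in mean burst duration relative to DMSO controls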)
# How it was run: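 Mean burst duration was compared between a 40 min baseline and a 40 min recording in the presence of compound (0.03-40 uM, 37 C), giving percent change per well. Cultures were rat cortical neurons at DIV 13 or 15; wells needed ≥10 active electrodes.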
# [17] = CCTE_Shafer_MEA_acute_per_burst_spike_number_mean: CCTE's Neural Acute Assay for Average Number of Spikes Per Burst, Shafer Lab (AID 2284015; active = hit-call score of the fitted dose curve at least 0.9, where 1 is the maximum; inactive = score below 0.9;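 also: hits are decreases in mean spikes per burst versus baseline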)
# How it was run: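 Rat primary cortical neurons on 48-well MEAs (DIV 13 or 15) were treated with 0.03-40 uM compound at 37 C. Mean spikes per burst over 40 min were recorded before and after exposure and expressed as percent change from baseline, relative to DMSO.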
# [18] = CCTE_Shafer_MEA_acute_interburst_interval_mean: CCTE's Neural Acute Assay for Mean Interburst Interval, Shafer Lab (AID 2284016; active = hit-call score of the fitted dose curve at least 0.9, where 1 is the maximum; inactive = score below 0.9;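 also: percent change of mean interburst interval versus each well's own pre-dose baseline; curves fitted for decrease in interburst interval relative to DMSO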)
# How it was run: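 Rat primary cortical neurons on 48-well MEAs at DIV 13 or 15 were exposed acutely to 0.03-40 uM. Spikes detected at 8x rms noise, 37 C. Mean interburst interval from 40 min recordings expressed as percent change from 40 min pre-treatment baseline.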
# [19] = CCTE_Shafer_MEA_acute_burst_percentage_mean: CCTE's Neural Acute Assay for Percentage of Spikes in a Burst, Shafer Lab (AID 2284017; active = hit-call score of the fitted dose curve at least 0.9, where 1 is the maximum; inactive = score below 0.9;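 as to AC50: curve fitted for loss of signal so potency reflects decreased burst percentage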)
# How it was run: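 Primary rat cortical neurons on 48-well MEA plates, treated on DIV 13 or 15 at 0.03-40 uM. Spikes detected at 8x rms noise at 37C; percent change from 40-min baseline to 40-min post-dose recording, fitted versus DMSO.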
# [20] = CCTE_Shafer_MEA_acute_burst_percentage_std: CCTE's Neural Acute Assay for Standard Deviation of Burst Percentage, Shafer Lab (AID 2284018; active = hit-call score of the fitted dose curve at least 0.9, where 1 is the maximum; inactive = score below 0.9;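 also: fitted in the negative direction so actives lower burst percentage SD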)
# How it was run: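 Value is percent change from baseline in the across-electrode SD of spikes-in-bursts percentage, wells with >/= 10 active electrodes. Acute 40-min exposure to 0.03-40 uM on DIV 13 or 15 rat cortical cultures, recorded at 37 C after 40-min baseline.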
# Sequence of Retinoic acid receptor RXR-alpha (Homo sapiens) (P19793 whole entry, looked up): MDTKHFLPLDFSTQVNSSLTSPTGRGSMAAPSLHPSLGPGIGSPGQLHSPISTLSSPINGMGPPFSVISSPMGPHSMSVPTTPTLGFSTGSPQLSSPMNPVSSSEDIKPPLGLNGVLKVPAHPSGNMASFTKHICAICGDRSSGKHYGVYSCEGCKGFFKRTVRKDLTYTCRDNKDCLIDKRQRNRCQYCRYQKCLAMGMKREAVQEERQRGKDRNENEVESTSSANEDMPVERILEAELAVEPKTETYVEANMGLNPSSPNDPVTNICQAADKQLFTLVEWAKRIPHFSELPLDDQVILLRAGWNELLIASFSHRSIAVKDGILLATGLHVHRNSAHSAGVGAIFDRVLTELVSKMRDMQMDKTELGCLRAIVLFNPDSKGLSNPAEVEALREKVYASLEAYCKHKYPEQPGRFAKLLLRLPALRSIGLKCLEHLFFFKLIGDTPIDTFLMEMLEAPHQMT
# Sequence of Ratio of Nucleoli Translocation and Cytoplasm, AR (gene 367) (P10275 whole entry, looked up): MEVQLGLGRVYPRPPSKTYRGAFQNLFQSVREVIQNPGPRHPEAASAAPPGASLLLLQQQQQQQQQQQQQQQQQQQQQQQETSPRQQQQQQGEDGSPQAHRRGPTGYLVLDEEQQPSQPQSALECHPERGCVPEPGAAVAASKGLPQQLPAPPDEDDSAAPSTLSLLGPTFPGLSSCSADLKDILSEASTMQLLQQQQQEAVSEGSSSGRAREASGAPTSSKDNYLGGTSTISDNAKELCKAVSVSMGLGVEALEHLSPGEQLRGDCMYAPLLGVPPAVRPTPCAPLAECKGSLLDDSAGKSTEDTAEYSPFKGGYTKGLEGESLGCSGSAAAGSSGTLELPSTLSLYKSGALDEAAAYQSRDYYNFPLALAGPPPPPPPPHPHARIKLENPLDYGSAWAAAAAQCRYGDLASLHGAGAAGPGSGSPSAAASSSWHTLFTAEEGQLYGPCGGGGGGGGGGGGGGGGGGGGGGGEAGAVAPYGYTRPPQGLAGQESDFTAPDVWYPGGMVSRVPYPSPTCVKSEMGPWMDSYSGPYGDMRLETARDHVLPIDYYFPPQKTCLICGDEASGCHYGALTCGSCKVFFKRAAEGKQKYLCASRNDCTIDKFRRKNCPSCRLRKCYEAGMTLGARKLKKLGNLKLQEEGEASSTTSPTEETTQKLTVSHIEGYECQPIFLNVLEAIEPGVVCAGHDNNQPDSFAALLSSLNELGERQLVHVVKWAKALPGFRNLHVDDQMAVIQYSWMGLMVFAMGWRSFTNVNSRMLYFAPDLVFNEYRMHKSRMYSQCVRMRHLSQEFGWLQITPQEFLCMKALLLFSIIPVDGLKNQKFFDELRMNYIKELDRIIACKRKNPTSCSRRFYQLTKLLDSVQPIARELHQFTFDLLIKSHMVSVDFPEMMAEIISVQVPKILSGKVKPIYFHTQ
# Sequence of Nucleoli Translocation, AR (gene 367) (P10275 whole entry, looked up, the tested form may be a part): as the sequence (P10275 whole entry, looked up) above
smiles,measurement,setting,value
CCCCC/C=C\C/C=C\CCCCCCCC(=O)OC,AC50,[1],21 µM (active)
COCc1c(C(C)C)nc(C(C)C)c(/C=C/[C@@H](O)C[C@@H](O)CC(=O)O)c1-c1ccc(F)cc1,outcome,[2],inactive
NC(CO)(CO)CO,outcome,[3],inactive
same,outcome,[4],inactive
CCCCCCCCCCCCCOP(=O)(O)O,AC50,[1],91 µM (active)
N=c1ccn2c(n1)O[C@H]1[C@H](O)[C@@H](CO)O[C@H]12,outcome,[2],inactive
Oc1ccc(Cl)cc1Cc1cc(Cl)ccc1O,AC50,[5],38.3 µM (active)
same,AC50,[2],5.34 µM (active)
same,AC50,[1],99.8 µM (active)
same,AC50,[6],12.1 µM (active)
same,AC50,[7],1.77 µM (active)
same,AC50,[8],16.3 µM (active)
same,outcome,[9],inactive
same,outcome,[10],inactive
same,outcome,[11],inactive
CCCc1ccc(OC)cc1,outcome,[6],inactive
same,outcome,[8],inactive
Nc1ncn([C@@H]2O[C@H](CO)[C@@H](O)[C@H]2O)c(=O)n1,AC50,[12],0.00765 µM (active)
same,AC50,[13],0.00763 µM (active)
same,outcome,[10],inactive
same,outcome,[11],inactive
same,outcome,[14],inactive
same,AC50,[15],0.0142 µM (active)
same,outcome,[16],inactive
same,AC50,[17],5 µM (active)
same,AC50,[18],7.71 µM (active)
same,AC50,[19],8.06 µM (active)
same,AC50,[20],15 µM (active)
CCCCC(CC)COCC1CO1 (stereo not given),outcome,[12],inactive
same,outcome,[13],inactive
same,outcome,[15],inactive
same,outcome,[16],inactive
same,outcome,[17],inactive
same,outcome,[18],inactive
same,outcome,[19],inactive
same,outcome,[20],inactive
Cc1oncc1C(=O)Nc1ccc(C(F)(F)F)cc1,outcome,[5],inactive
same,outcome,[2],inactive
same,outcome,[10],inactive
same,outcome,[11],inactive
same,outcome,[14],inactive
CCCCC/C=C\CCC=O,outcome,[6],inactive
same,outcome,[7],inactive
same,outcome,[9],inactive
c1cc(N(CC2CO2)CC2CO2)ccc1OCC1CO1 (stereo not given),outcome,[2],inactive
CC(C)(Oc1ccc(C2CC2(Cl)Cl)cc1)C(=O)O (stereo not given),outcome,[6],inactive
same,outcome,[7],inactive
same,outcome,[8],inactive
same,outcome,[9],inactive
same,outcome,[10],inactive
same,outcome,[11],inactive
same,outcome,[14],inactive
O=c1cc(-c2ccccc2)oc2ccccc12,AC50,[6],21.9 µM (active)
same,outcome,[7],inactive
same,AC50,[8],10.5 µM (active)
same,outcome,[10],inactive
same,outcome,[11],inactive
CC(CC=O)CCCC(C)(C)O (stereo not given),outcome,[6],inactive
same,outcome,[7],inactive
same,outcome,[8],inactive
same,outcome,[9],inactive
Cc1ccc(N/N=c2\c(=O)cc/c(=N/Nc3ccc(S(=O)(=O)O)cc3)c2=O)c(C)c1,AC50,[1],46.6 µM (active)
Nc1ccc(N)c(Cl)c1,outcome,[12],inactive
same,outcome,[13],inactive
same,outcome,[15],inactive
same,outcome,[16],inactive
same,outcome,[17],inactive
same,outcome,[18],inactive
same,outcome,[19],inactive
CN(C)c1ccc(C(=N)c2ccc(N(C)C)cc2)cc1,outcome,[10],inactive
same,AC50,[11],40.5 µM (active)
same,outcome,[11],inactive
same,outcome,[14],inactive
O=c1[nH]nc(-c2ccc([N+](=O)[O-])o2)o1,outcome,[10],inactive
same,outcome,[11],inactive
